Results on seven compounds are retold here after PubChem BioAssay (NCATS).

Each structure is given as a SMILES string. Results filed as inconclusive are left out. Calls of active or inactive are those of the source. Unless noted, calls follow the shape of the dose curve; as a rule, active = well fitted curve in either direction with a large enough effect (not every such curve was filed as active); inconclusive = small, poorly fitted or top-dose-only effect, or another doubt; inactive = flat fitted curve, though single readings scatter.

In assay [1] the target is Lysosomal acid glucosylceramidase (Homo sapiens) (UniProt P04062). Put plainly: Glucocerebrosidase-p2 (AID 348; in the data active = potency below about 10 µM; also: potency is read from the fitted curve at half-maximal effect). As to conditions: purified GBA, blue fluorogenic substrate, 40 min. The method in brief:
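Compounds titrated from 0.6 nM upwards against 0.2 nM enzyme in pH 5.9 citric acid/KH2PO4, taurocholate, tween-20; blue fluorogenic substrate 80 uM, 40 min room temperature, stopped and read Ex 365/Em 440 for AC50.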

Assay [2] is described as follows: AP1 Signaling Pathway (AID 357). Also: % is scaled to controls: 0 for no effect and ±100 for the full control effect. As to conditions: ME-180 AP-1-bla reporter, EGF-induced, beta-lactamase ratio, 5 h; at 7.69 µM (top of the series) unless noted. The method in brief: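 Cells are seeded overnight, exposed to compound titrations and an EC50 level of EGF for 5 hours at 37 °C, then loaded with CCF4 dye for 2.5 hours. Beta-lactamase activity under the AP-1 element is read as a blue/green ratio.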

The nature of assay [3]: NFAT Signaling Pathway (AID 444).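 Also: carbachol stimulus at about its EC50 of 1 µM final; % is scaled to controls: 0 for no effect and ±100 for the full control effect.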 As to conditions: Jurkat NFAT-bla M1, carbachol, beta-lactamase ratio, 5 h; at 7.69 µM (top of the series) unless noted. The method in brief:
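Read-out: CCF4 FRET ratio (460 nm/530 nm) after 1 h RT dye loading, used for %activity and AC50 from titration series. Cells: Jurkat NFAT-β-lactamase/M1 line, treated with compound plus 1 uM carbachol for 5 h, 37 °C.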

Assay [4] can be described thus: Stat Signaling Pathway (AID 446).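 Also: ME-180 cervical cancer cells given 40 pM IL-6 alongside compound; SIE-controlled beta-lactamase reporter measured as 460/530 nm FRET emission ratio; % is scaled to controls: 0 for no effect and ±100 for the full control effect.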 As to conditions: ME-180 SIE beta-lactamase reporter, IL-6 stimulated, 5 h; at 7.69 µM (top of the series) unless noted. Summed up:
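ME-180 cells carrying a SIE-driven beta-lactamase reporter are stimulated with 40 pM IL-6 for 5 h at 37C in the presence of compound. The 460/530 nm FRET substrate ratio is read after 2.5 h at RT. Data are normalised to 300 pM IL-6 and to 125 nM JAK inhibitor controls.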

Assay [5] addresses Glucocorticoid receptor (Homo sapiens) (UniProt P04150). Put plainly: GR-GFP Redistribution (AID 450;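 active = compounds whose dose series gives a full or clear partial fitted curve of increased nuclear translocation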; also: potency is read from the fitted curve at half-maximal effect). As to conditions: U2OS GR-GFP nuclear translocation, laser cytometry, 2 h.
Assay [6] has the same target. Briefly: GR-EFC Redistribution (AID 451; calls by dose curve; also: potency is read from the fitted curve at half-maximal effect). Particulars: CHO-K1 GR-EFC translocation, beta-gal luminescence, 2 h. The method in brief:
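Translocation of GR-ED fusion to nuclear EA restores b-gal, read by luminescence after 1 h room-temperature detection. Engineered CHO-K1 biosensor cells, 1,000/well, exposed 2 h at 37 C to titrations up to 46 uM final.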

For assay [7], the target named is Mitogen-activated protein kinase 10 (Mus musculus) (UniProt Q61831). Briefly: JNK3 AlphaScreen Assay (AID 530).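 Also: kinase came from lysate of stimulated human HepG2 cells; signal reports phosphorylation of biotinylated GST-cJun 1-79 at Ser73 with 10 µM ATP; % is scaled to controls: 0 for no effect and ±100 for the full control effect.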 As to conditions: JNK3 lysate, c-Jun phosphorylation; series mostly up to 57.1 µM. Summed up:
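Compound titrations were preincubated 15 minutes at room temperature with substrate, antibody and pre-activated JNK3-containing HepG2 lysate. Reactions were started with 10 uM ATP and stopped with EDTA-containing bead buffer for AlphaScreen detection.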
For orientation: Bead proximity is the source of the signal in Alpha formats.

Assay [8] concerns the target 3',5'-cyclic-AMP phosphodiesterase 4B (Homo sapiens) (UniProt Q07343). Briefly: qHTS Assay for Inhibitors of PDE-IV (AID 607; active = well fitted activation curve with a large enough effect in the main read-out, with a control signal flat, not every such curve was filed as active; also: % of control where 0% means no effect). As to conditions: HEK293 ACTOne CNG channel cells, membrane potential fluorescence; series mostly up to 22.9 µM. The method in brief:
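HEK293 ACTOne cells with CNG channel (1000/well), endogenous PDE4; membrane potential dye, compounds up to 22.9 uM final. Fluorescence Ex 535/Em 590; RO 20-1724 (100 uM final) as reference.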
On the technique in general: In qHTS, concentration-response curves come from the screen itself.

The nature of assay [9]: Confirmation and Secondary Assay for Modulators of Hemoglobin Beta Chain Splicing at IVS2 654 locus (AID 910; active = well fitted curve in the direction sought with a large enough effect; an effect the other way counts as inactive or inconclusive;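 also: HeLa cells stably carrying EGFP split by mutant beta-globin IVS2-654 intron; per-well total GFP intensity by laser scanning cytometry after 2-day treatment; % of control where 0% means no effect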). As to conditions: HeLa EGFP-654 splicing reporter, GFP fluorescence, 48 h; series mostly up to 38.3 µM. Summed up:
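Readout: per-well total peak green fluorescence (488 nm ex, 500–520 nm em) from objects 5–250 µm, reflecting correct splicing of an EGFP-654 reporter. Compounds were applied for 2 days at 37 °C to overnight-plated HeLa EGFP-654 cells; controls were DMSO and 500 nM IVS2-654 PNA.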

The nature of assay [10]: Confirmation and Secondary Assay for Modulators of Hemoglobin Beta Chain Splicing at IVS2 705 locus (AID 930; active = well fitted curve in the direction sought with a large enough effect; an effect the other way counts as inactive or inconclusive;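 also: HeLa cells stably expressing the EGFP-705 splicing reporter; % of control where 0% means no effect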). Particulars: HeLa EGFP-705 splicing reporter, GFP fluorescence, 48 h; series mostly up to 38.3 µM. Summed up: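 Splice-correction reporter: EGFP cDNA split by beta-globin intron 2 bearing the 705 mutation, stably in HeLa. Compound incubation 2 days, 37C; fluorescent objects 5-250 µm summed per well.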

Assay [11] is described as follows: qHTS Assay for Lipid Storage Modulators (AID 1519; calls by dose curve). Particulars: Drosophila S3 cells, BODIPY lipid droplet/cell ratio, laser cytometry, cells loaded with oleic acid; for activity change, negative = inhibition: at 57.5 µM (top of the series). Summed up: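 Cells seeded at 5,000 per well were treated with compounds over a concentration series and loaded with oleic acid (400 uM, as added). Lipid droplet fluorescence (488 nm excitation, 500-530 nm channel) was read by laser-scanning cytometry and normalized to 20 uM Triacsin C.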

Assay [12] addresses Ubiquitin carboxyl-terminal hydrolase 1 (Homo sapiens) (UniProt O94782). Put plainly: Inhibitors of USP1/UAF1: Pilot qHTS (AID 504865; active = well fitted curve in the direction sought with a large enough effect; an effect the other way counts as inactive or inconclusive;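 also: rhodamine fluorescence freed from ubiquitin-rhodamine substrate followed over time; top concentration of the series differs between compounds; % is scaled to controls: 0 for no effect and ±100 for the full control effect; nearly all actives have a fitted effect of over 35% in size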). Particulars: purified USP1/UAF1, Ub-rhodamine cleavage fluorescence; series mostly up to 54.9 µM. Summed up:
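USP1/UAF1 complex (1nM) preincubated with compound 15 min at room temperature, then Ub-Rho substrate (150nM final) added. Fluorescence read kinetically at 480/540 nm, 6 reads every 60 seconds. Buffer: 50mM HEPES pH 7.8, 0.5mM EDTA, 0.1 mg/ml BSA, 1mM TCEP, 0.01% Tween-20.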

Assay [13] is described as follows: Primary qHTS for small molecule stabilizers of the endoplasmic reticulum resident proteome: Secreted ER Calcium Modulated Protein (SERCaMP) assay (AID 1508630; active = well fitted curve in the direction sought with a large enough effect; an effect the other way counts as inactive or inconclusive; also: % is scaled to controls: 0 for no effect and ±100 for the full control effect). Particulars: SH-SY5Y GLuc-SERCaMP (Gaussia luciferase released on ER calcium loss) secretion, thapsigargin, luminescence; series mostly up to 38.4 µM. Summed up: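 GLuc-SERCaMP-expressing SH-SY5Y cells, pretreated 16 h with compound, are challenged with thapsigargin to empty ER calcium stores; after 4 h, coelenterazine is added directly to the medium and luminescence is imaged.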

The target in assay [14] is Cytochrome P450 2D6 (Homo sapiens) (UniProt P10635). Briefly: qHTS Assay for Inhibitors and Substrates of Cytochrome P450 2D6 (AID 891; active = well fitted curve in the direction sought with a large enough effect; an effect the other way counts as inactive or inconclusive; also: potency is read from the fitted curve at half-maximal effect; nearly all actives have a fitted effect of over 60% in size). Particulars: recombinant CYP2D6, luciferin-ME EGE luminescence; series mostly up to 57.1 µM. Summed up: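 Human CYP2D6 (5 nM) with 30 uM Luciferin-ME EGE (at Km) in 100 mM KPO4, compound preincubated 10 min, then NADPH regeneration system for 60 min at room temperature. Luciferin read by luminescence; normalized to 1.43 uM quinidine.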
Sequence of Cytochrome P450 2D6 (Homo sapiens) (P10635 whole entry, looked up): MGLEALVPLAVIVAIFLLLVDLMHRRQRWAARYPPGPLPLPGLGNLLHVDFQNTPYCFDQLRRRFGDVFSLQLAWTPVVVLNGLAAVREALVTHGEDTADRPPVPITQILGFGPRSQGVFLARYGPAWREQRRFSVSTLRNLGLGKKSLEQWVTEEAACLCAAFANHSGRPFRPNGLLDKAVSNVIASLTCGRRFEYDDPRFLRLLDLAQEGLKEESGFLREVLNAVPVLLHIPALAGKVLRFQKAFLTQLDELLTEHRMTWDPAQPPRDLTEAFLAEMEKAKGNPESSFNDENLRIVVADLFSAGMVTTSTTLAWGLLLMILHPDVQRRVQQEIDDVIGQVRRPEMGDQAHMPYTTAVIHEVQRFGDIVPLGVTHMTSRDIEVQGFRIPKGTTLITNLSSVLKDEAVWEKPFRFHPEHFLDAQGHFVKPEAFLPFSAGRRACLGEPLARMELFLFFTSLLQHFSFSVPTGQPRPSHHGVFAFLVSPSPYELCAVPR

Assay [15] in a line: qHTS Assay for Identification of Small Molecule Agonists for Hypoxia Response Element Signaling Pathway (AID 914; active = well fitted activation curve with a large enough effect in the signal ratio, with a control signal flat, not every such curve was filed as active; the % refers to the signal ratio; also: % of control where 0% means no effect). As to conditions: ME-180 (cervical carcinoma) HRE-bla reporter, beta-lactamase ratio, CoCl2, 17 h; activation: stronger effect = higher value. Summed up: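 Cells were plated overnight, pin-dosed with compound in a titration series, co-stimulated with EC50 CoCl2 and incubated 17 hours at 37 degrees Celsius. CCF4 substrate was then loaded, and AC50 values came from the 460nm/530nm ratio.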

Assay [16] deals with Cytochrome P450 3A4 (Homo sapiens) (UniProt P08684). Briefly: qHTS Assay for Activators of Cytochrome P450 3A4 (AID 885; active = well fitted curve in the direction sought with a large enough effect; an effect the other way counts as inactive or inconclusive; also: nearly all actives have a fitted effect of over 65% in size). As to conditions: recombinant CYP3A4, Luciferin-PPXE luminescence, 60 min; series mostly up to 57.1 µM. Summed up:
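Human CYP3A4 (20 nM) with Luciferin-PPXE at 25 uM (its KM) in 200 mM KPO4; 10 min compound preincubation, then NADPH regeneration and 60 min reaction at RT. Luciferin read by luminescence; normalized to 57 uM ketoconazole full inhibition.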

For assay [17], the target named is Cytochrome P450 2C19 (Homo sapiens) (UniProt P33261). Put plainly: qHTS Assay for Inhibitors and Substrates of Cytochrome P450 2C19 (AID 899; active = well fitted curve in the direction sought with a large enough effect; an effect the other way counts as inactive or inconclusive; also: potency is read from the fitted curve at half-maximal effect; nearly all actives have a fitted effect of over 60% in size). As to conditions: recombinant CYP2C19, luciferin-H EGE luminescence; series mostly up to 57.1 µM. The method in brief: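 Reactions contain 5nM enzyme, 10uM Luciferin-H EGE (KM) and 50mM KPO4; compound preincubates 10 min at 37C, NADPH regeneration starts turnover for 60 min. Luminescence after detection reagent gives activity.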
Sequence of Cytochrome P450 2C19 (Homo sapiens) (P33261 whole entry, looked up): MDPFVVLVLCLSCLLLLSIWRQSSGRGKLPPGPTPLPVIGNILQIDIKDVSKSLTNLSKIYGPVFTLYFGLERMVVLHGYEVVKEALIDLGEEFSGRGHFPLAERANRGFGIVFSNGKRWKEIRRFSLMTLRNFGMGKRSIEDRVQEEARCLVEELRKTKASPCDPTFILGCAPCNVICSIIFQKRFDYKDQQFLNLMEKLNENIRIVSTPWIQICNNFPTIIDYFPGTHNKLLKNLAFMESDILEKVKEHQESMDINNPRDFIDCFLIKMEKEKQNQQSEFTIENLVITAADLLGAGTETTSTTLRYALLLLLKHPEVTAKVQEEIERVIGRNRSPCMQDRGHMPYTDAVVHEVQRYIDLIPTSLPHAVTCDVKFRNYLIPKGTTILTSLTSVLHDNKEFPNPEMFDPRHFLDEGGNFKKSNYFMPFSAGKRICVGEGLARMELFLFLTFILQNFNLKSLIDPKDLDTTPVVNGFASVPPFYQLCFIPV

Where [18] appears, read: measured here: cell count channel max response.
Setting [19] is: measured here: lipid channel max response.

Sequence of 3',5'-cyclic-AMP phosphodiesterase 4B (Homo sapiens) (Q07343 whole entry, looked up): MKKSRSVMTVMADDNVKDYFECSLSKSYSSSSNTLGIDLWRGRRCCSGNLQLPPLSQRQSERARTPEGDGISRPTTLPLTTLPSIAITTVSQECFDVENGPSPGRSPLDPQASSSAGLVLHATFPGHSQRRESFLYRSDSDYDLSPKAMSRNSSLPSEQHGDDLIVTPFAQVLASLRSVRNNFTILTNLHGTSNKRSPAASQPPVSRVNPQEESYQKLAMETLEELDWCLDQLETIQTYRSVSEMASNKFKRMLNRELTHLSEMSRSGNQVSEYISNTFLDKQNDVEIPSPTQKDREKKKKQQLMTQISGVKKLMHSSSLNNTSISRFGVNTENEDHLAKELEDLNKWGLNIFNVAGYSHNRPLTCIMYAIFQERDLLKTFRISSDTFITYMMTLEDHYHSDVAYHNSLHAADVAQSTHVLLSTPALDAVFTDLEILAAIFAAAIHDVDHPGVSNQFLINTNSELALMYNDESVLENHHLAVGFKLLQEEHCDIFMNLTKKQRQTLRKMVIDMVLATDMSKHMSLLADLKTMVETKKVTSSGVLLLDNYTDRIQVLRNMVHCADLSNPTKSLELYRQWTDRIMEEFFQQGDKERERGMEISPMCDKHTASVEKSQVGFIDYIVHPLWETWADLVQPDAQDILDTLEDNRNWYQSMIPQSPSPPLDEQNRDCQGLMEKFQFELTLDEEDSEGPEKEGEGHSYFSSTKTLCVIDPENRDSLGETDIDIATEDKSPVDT
Sequence of Lysosomal acid glucosylceramidase (Homo sapiens) (P04062 whole entry, looked up): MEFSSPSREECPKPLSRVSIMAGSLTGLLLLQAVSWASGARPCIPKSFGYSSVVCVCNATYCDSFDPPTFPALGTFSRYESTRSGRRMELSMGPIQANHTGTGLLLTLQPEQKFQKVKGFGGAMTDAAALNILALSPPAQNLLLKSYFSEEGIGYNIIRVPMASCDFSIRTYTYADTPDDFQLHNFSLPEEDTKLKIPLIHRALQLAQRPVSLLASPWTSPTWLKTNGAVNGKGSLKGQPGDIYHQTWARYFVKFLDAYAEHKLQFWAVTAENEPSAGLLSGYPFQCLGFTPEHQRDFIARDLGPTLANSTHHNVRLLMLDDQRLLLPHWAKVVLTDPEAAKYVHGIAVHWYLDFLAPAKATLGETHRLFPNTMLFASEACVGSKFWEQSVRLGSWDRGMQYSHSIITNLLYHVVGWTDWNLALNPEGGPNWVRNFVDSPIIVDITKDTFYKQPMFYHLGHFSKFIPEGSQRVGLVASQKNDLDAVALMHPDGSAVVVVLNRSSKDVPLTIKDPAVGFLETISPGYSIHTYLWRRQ
Sequence of Glucocorticoid receptor (Homo sapiens) (P04150 whole entry, looked up): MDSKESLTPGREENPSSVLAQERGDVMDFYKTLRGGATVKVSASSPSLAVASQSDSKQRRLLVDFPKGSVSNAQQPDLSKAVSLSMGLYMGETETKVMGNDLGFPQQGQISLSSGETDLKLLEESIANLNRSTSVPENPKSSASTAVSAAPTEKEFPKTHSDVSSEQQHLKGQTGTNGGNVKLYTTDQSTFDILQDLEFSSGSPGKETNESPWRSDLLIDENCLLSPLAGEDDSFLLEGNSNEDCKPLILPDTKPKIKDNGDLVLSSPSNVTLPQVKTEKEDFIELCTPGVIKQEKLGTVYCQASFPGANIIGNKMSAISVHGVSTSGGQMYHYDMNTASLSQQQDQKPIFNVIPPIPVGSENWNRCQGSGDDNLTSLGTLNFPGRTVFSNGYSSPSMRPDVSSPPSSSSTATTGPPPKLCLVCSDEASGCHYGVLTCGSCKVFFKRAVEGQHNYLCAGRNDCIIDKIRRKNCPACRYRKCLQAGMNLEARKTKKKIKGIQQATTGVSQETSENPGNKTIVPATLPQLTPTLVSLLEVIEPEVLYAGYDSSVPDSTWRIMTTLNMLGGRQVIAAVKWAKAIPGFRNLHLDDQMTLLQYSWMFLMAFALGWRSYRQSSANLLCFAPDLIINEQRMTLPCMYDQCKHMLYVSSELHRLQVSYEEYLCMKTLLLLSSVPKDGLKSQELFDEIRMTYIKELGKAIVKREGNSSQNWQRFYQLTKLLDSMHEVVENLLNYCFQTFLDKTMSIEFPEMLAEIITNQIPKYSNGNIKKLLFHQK
Sequence of Cytochrome P450 3A4 (Homo sapiens) (P08684 whole entry, looked up): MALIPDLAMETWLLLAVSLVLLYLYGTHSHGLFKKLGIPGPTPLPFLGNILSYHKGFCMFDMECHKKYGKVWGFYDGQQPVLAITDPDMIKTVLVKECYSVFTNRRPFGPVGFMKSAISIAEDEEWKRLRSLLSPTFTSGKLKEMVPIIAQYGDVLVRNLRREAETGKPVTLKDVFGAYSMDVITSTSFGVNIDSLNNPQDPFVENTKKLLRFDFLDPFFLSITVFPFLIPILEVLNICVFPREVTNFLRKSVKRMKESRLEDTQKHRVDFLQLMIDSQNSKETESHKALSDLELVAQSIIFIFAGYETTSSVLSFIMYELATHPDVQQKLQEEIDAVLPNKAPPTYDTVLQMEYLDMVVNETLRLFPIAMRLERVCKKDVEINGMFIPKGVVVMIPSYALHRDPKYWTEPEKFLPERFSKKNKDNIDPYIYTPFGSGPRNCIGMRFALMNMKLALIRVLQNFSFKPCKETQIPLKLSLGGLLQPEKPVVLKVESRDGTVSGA
Sequence of Ubiquitin carboxyl-terminal hydrolase 1 (Homo sapiens) (O94782 whole entry, looked up): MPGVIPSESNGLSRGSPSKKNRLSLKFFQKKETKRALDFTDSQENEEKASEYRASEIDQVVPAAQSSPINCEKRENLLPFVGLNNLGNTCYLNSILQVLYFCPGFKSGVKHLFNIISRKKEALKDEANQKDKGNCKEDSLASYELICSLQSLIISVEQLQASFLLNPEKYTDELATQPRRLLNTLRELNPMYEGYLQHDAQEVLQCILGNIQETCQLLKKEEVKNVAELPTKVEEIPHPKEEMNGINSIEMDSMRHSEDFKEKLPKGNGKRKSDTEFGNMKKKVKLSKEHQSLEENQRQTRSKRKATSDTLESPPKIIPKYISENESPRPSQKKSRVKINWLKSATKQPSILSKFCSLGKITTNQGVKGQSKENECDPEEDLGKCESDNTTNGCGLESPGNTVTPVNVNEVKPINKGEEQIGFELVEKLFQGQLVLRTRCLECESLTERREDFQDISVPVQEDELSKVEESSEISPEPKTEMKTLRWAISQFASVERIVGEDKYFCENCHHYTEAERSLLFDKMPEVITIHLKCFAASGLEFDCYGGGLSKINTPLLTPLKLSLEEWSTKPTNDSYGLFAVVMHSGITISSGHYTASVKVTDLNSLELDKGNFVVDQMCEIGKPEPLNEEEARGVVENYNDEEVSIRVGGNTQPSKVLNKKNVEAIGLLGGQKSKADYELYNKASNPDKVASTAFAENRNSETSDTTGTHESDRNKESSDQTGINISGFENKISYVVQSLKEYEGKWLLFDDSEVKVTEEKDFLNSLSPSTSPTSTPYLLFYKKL

Take `COc1ccc(CNc2ncncc2-c2ccccc2Cl)c(OC)c1`: the Potency is > 11.4 µM (inactive) in assay [1], > 46 µM (inactive) in assay [5] and > 46 µM (inactive) in assay [6]. In addition, the figures for the activity change, negative = inhibition in [2], in assay [3] and in assay [11] were -16.1% (inactive), -7% (inactive) and 5.27% (inactive), respectively. Besides, the activity, negative = inhibition in assay [4] is 15.1% (inactive). For the same compound, the Potency result in assay [7], in assay [8], in assay [9] and in assay [12] was “inactive” each time. Moreover, the outcome in [10] and in [13] was inactive. The max response is -5% in assay [11] (setting [18]) and 2.12% in [11] (setting [19]).

Consider `COc1ccc(C(=O)N2CCC[C@@]3(CCN(c4ccccn4)C3)C2)cc1`, for which the Potency in assay [1] is > 11.4 µM (inactive); in assay [6], > 46 µM (inactive). The activity change, negative = inhibition is -10.4% (inactive) in assay [2], -4.97% (inactive) in assay [3] and 5.2% (inactive) in [11]. Moreover, in [4], the activity, negative = inhibition was -7.47% (inactive). Further, the Potency result in [7] and in [8] was “inactive” throughout. Further, the max response in assay [11] (setting [18]) is 13.5%; in assay [11] (setting [19]), 23.4%. Further, the result in assay [13] was inactive.

With `CN(C)Cc1ccccc1-c1cc(N(C)C)ncn1`, the Potency is > 11.4 µM (inactive) in [1], > 46 µM (inactive) in assay [5], > 46 µM (inactive) in assay [6] and 1.26 µM (active) in [14]. The activity change, negative = inhibition in assay [2] was -1.87% (inactive); in assay [3], -11.7% (inactive); in [11], 5.84% (inactive). For the same compound, the activity, negative = inhibition in assay [4] was 7.42% (inactive). For the same compound, the Potency entry in assay [7], in [8], in [9] and in assay [12] was “inactive” each time. Also, the activation in [15] was 5.79% (inactive). For the same compound, the compound was classed as inactive in assay [10] and in [13]. Moreover, the max response in assay [11] (setting [18]) is 8.47%; in assay [11] (setting [19]), 12%.

For the compound `O=c1c(-c2cc(F)cc(F)c2)nc2cncnc2n1Cc1ccc(F)cc1`, the Potency in assay [1] was > 11.4 µM (inactive); in [5], > 9.22 µM (inactive); in [6], > 46 µM (inactive). For the same compound, the activity change, negative = inhibition in assay [2] was -2.14% (inactive); in [3], -15.1% (inactive); in assay [11] it was -8.57% (inactive). The activity, negative = inhibition in assay [4] is -0.133% (inactive). For the same compound, the Potency result in [7], in assay [8] and in assay [16] was “inactive” in each case. For the same compound, the max response in assay [11] (setting [18]) is -5.87%; in assay [11] (setting [19]), -11%. In addition, the result in [13] was inactive.

Take `N#Cc1ccc(CN2CC[C@@]3(CCCN(C(=O)c4ccncc4)C3)C2)cc1`: the Potency was > 11.4 µM (inactive) in assay [1] and > 46 µM (inactive) in assay [6]. In addition, the values for the activity change, negative = inhibition in [2], in assay [3] and in assay [11] were -10.1% (inactive), -7.12% (inactive) and 4.36% (inactive), respectively. Further, the activity, negative = inhibition in assay [4] was 8.24% (inactive). Moreover, the Potency entry in assay [7] and in assay [8] was “inactive” each time. The max response stood at 17.6% in assay [11] (setting [18]) and 26% in assay [11] (setting [19]). Also, the outcome in assay [13] was inactive.

In the case of `CC(C)NC(=O)N1CCC2(CC1)CCN(S(=O)(=O)c1ccccc1)CC2`, the Potency was > 11.4 µM (inactive) in assay [1] and > 46 µM (inactive) in assay [6]. Moreover, the values for the activity change, negative = inhibition in assay [2], in assay [3] and in assay [11] were -11.1% (inactive), 6.99% (inactive) and 3.73% (inactive), respectively. Further, in [4], the activity, negative = inhibition was -1.93% (inactive). The Potency entry in [7] and in assay [8] was “inactive” throughout. For the same compound, the max response in assay [11] (setting [18]) is -0.645%; in [11] (setting [19]), 4.57%. Besides, the result in assay [13] was inactive.

`Cc1ccccc1-c1cc(Nc2ccc(F)cc2)ncn1`: the Potency is > 11.4 µM (inactive) in assay [1], > 46 µM (inactive) in assay [5], > 46 µM (inactive) in assay [6] and 0.631 µM (active) in assay [17]. Further, the activity change, negative = inhibition in assay [2] is -11.7% (inactive); in [3], 6.17% (inactive); in assay [11], 9.27% (inactive). The activity, negative = inhibition in [4] is -0.99% (inactive). Further, the Potency entry in [7], in assay [16] and in [9] was “inactive” each time. In addition, the result in assay [10] and in assay [13] was inactive. Moreover, the max response is -1.72% in assay [11] (setting [18]) and 7.96% in assay [11] (setting [19]).
